# Reference: paper PMC5540273 (PLoS ONE, 2017)
# Tested on: FRK
# Conditions: concentration: 1 μM,replicates: in singlicate; n = 1
# 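Also: KINOMEscan kinase panel screen.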
row,SMILES,%Inh [%]
1,COc1ccc(Nc2nccc(N3CCC(NC(=O)c4cccc(C#N)c4)C3)n2)cc1 (stereo not drawn) [GSK1379730],0
2,C[C@@H](Oc1cc(-n2cnc3cc(-c4cnn(C)c4)ccc32)sc1C(N)=O)c1ccccc1Cl [GSK580432],12
3,O=C(Nc1n[nH]c2cc(-c3ccco3)ccc12)C1CC1 [SB-737447],0
4,COC(=O)Nc1nc2cc(Oc3ccc(NC(=O)Nc4cc(C(F)(F)F)ccc4Cl)cc3)ccc2[nH]1.Cl [GW697465],91.8
5,Cc1cccc2c(-c3ccncc3)c(-c3ccc(F)cc3)nn12.Cl [GW461487],0
6,O=c1[nH]cc(-c2ccc(O)cc2)c2sc(-c3ccncc3)cc12 [GSK1033723],0
7,COc1cccc(CNC(=O)NC2CCN(c3ccnc(Nc4cc(OC)c(OC)c(OC)c4)n3)C2)c1 (stereo not drawn) [GSK1379765],21
8,COc1cccc(OC)c1C(=O)Nc1cccc(-c2nn3ccccc3c2-c2ccnc(Nc3cccc(F)c3)n2)c1 [GSK361065],16
9,CC(=O)Nc1nc2cnc(Nc3cc(NC(=O)c4cccc(CC(C)(C)C#N)c4)ccc3C)nc2s1,83
10,CC(C)S(=O)(=O)N1CCN(Cc2ccc3c(c2)nc(NC(=O)c2ccsc2)n3C[C@H](O)c2ccccc2)CC1 [GW635815],3
11,Cc1ccc(Nc2ccnc(Nc3ccc4c(c3)CS(=O)(=O)C4)n2)cc1O.Cl [GW579362],99.1
12,Cc1nnc(-c2ccc3occ(-c4ccc(S(C)=O)cc4)c3n2)o1 (stereo not drawn),0
